Measurements published in the supplement of paper PMC8728848.
Many of the other results were omitted from the sample, so the strongest signals are more common in it than they were.

Legend:
Experiment in all cases: glycan array binding signal (z-score within array); higher = stronger binding
Settings in all cases: glycan notation: IUPAC condensed, linker removed
[1] = molecular target: Fuc(a1-2)Gal(b1-4)Glc
Summary of the method: (§1)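 The binding signal is a Z-score computed within each array. Data were drawn from 3228 arrays in the Consortium for Functional Glycomics database, restricted to those with a known protein sequence. Scores were averaged over arrays of the same protein sequence at different concentrations or buffers, and over linkers, and negative values can be taken as non-binding.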

[2] = molecular target: Fuc(a1-2)Gal(b1-4)GlcNAc(b1-3)Gal(b1-4)GlcNAc
Summary of the method: as §1

[3] = molecular target: Fuc(a1-2)Gal6S(b1-4)GlcNAc
Summary of the method: as §1

[4] = molecular target: Fuc(a1-2)[GalNAc(a1-3)]Gal(b1-4)GlcNAc
Summary of the method: as §1

[5] = molecular target: Fuc(a1-2)[GalNAc(a1-3)]Gal(b1-4)[Fuc(a1-3)]GlcNAc
Summary of the method: as §1

[6] = molecular target: Gal(a1-3)Gal(b1-3)GlcNAc
Summary of the method: as §1

[7] = molecular target: Gal(a1-3)GalNAc
Summary of the method: as §1

[8] = molecular target: Gal(a1-4)Gal(b1-4)GlcNAc(b1-3)Gal(b1-4)Glc
Summary of the method: as §1

[9] = molecular target: Gal(a1-4)GlcNAc
Summary of the method: as §1

[10] = molecular target: Gal(b1-3)[Fuc(a1-4)]GlcNAc(b1-2)Man(a1-3)[Gal(b1-3)[Fuc(a1-4)]GlcNAc(b1-2)Man(a1-6)]Man(b1-4)GlcNAc(b1-4)[Fuc(a1-6)]GlcNAc
Summary of the method: as §1

[11] = molecular target: Gal(b1-3)[Neu5Ac(a2-6)]GalNAc
Summary of the method: as §1

[12] = molecular target: Gal(b1-4)Glc6S
Summary of the method: as §1

[13] = molecular target: Gal(b1-4)GlcNAc(b1-3)GalNAc
Summary of the method: as §1

[14] = molecular target: Gal(b1-4)GlcNAc(b1-3)[Gal(b1-4)GlcNAc(b1-6)]Gal(b1-4)GlcNAc
Summary of the method: as §1

[15] = molecular target: Gal3S(b1-4)GlcNAc
Summary of the method: as §1

[16] = molecular target: Gal3S(b1-4)[Fuc(a1-3)]Glc6S
Summary of the method: as §1

[17] = molecular target: Gal4S6S(b1-4)GlcNAc
Summary of the method: as §1

[18] = molecular target: GalNAc(a1-3)GalNAc
Summary of the method: as §1

[19] = molecular target: GlcA(b1-3)Gal
Summary of the method: as §1

[20] = molecular target: GlcNAc(a1-4)Gal(b1-4)GlcNAc(b1-3)Gal(b1-4)[Fuc(a1-3)]GlcNAc(b1-3)Gal(b1-4)[Fuc(a1-3)]GlcNAc
Summary of the method: as §1

[21] = molecular target: GlcNAc(b1-2)Man(a1-3)[GlcNAc(b1-2)Man(a1-6)]Man(b1-4)GlcNAc(b1-4)[Fuc(a1-6)]GlcNAc
Summary of the method: as §1

[22] = molecular target: GlcNAc3Prop(b1-4)GlcNAc
Summary of the method: as §1

[23] = molecular target: Kdn(a2-3)Gal(b1-3)GlcNAc
Summary of the method: as §1

[24] = molecular target: Man(a1-2)Man(a1-2)Man(a1-3)Man
Summary of the method: as §1

[25] = molecular target: Man(a1-3)[Man(a1-6)]Man
Summary of the method: as §1

[26] = molecular target: Man(a1-3)[Man(a1-6)]Man(b1-4)GlcNAc(b1-4)GlcNAc
Summary of the method: as §1

[27] = molecular target: Neu5Ac(a2-3)Gal
Summary of the method: as §1

[28] = molecular target: Neu5Ac(a2-3)Gal(b1-3)GalNAc
Summary of the method: as §1

[29] = molecular target: Neu5Ac(a2-3)Gal(b1-3)[Neu5Ac(a2-3)Gal(b1-4)]GlcNAc
Summary of the method: as §1

[30] = molecular target: Neu5Ac(a2-3)Gal(b1-4)GlcNAc(b1-3)GalNAc
Summary of the method: as §1

[31] = molecular target: Neu5Ac(a2-3)Gal(b1-4)GlcNAc6S
Summary of the method: as §1

[32] = molecular target: Neu5Ac(a2-3)Gal(b1-4)[Fuc(a1-3)]GlcNAc
Summary of the method: as §1

[33] = molecular target: Neu5Ac(a2-3)Gal(b1-4)[Fuc(a1-3)]GlcNAc(b1-6)[Gal(b1-3)]GalNAc
Summary of the method: as §1

[34] = molecular target: Neu5Ac(a2-6)Gal(b1-4)GlcNAc(b1-3)Gal(b1-4)[Fuc(a1-3)]GlcNAc(b1-3)Gal(b1-4)[Fuc(a1-3)]GlcNAc
Summary of the method: as §1

B1: LERP (Drosophila melanogaster), B7Z0Q8 (protein)
chain: MRCSLQKDCAAPTQENFRQMRFPIVISLLLLLFCSGESVAADAANQLKFSTTECKLKEPIYGSTFDFSGLHSDLAHVVKSMNIGGDQFEFNICGNLSRTCNGESNVAACLKRQGKEYILGRQHELFYNNGNMFLKYKSGAKCDNGTADKPNYQLHVMFSCDYTLDAQPMHVTPYANEVCSFYISYRTPLACLSIPEGLQSNSCRVGDTKSNGTFDLMPLSDSNYHTSNRQGAFFVINVCKPVLYGENSMCPAGSSVCLFDSKATNPKERFINFGNVQTHPVVEKGQLLLRHESPTPCAKNSSANYTSVIYFSCDKFIRNAHPEFAGLGADSCTYQFNFATPLACNDLKPCTAFTSTNELLDLSSLSSKPARTLLKDGKNYTIAVCAHAGAPCQENGGACYEQNSTTISLGNSNSQLRFNQTGSLYLLYEDGAECSTATGMRRWSTKIEFVCANNATKDNGASTAGGSDSLKIIEDSNCQLLIQYQTPLACREPIRCKATTYVDHTNDGLGSSGDELIDLTPLISATDNYEARVELPASMEHLVPKTTKFFLNVCRPLVPKYQLGCAGGSAACMAKVTAAGAPEEERSMGFPLVSLTQRNRTFAELAYLKGDPCPTDNTSELSTHILFNCNMRAGRGQPVLRSVEDCAYRFEWETNVFCPPHECTFSADTCDLVHDELGRRFNFKSAPFTKDGKIEIDYNATKMSVNICGAHRKAMTDYSQALVNIFFTHESPNCGREGTMNVQIRLICSDQTESSSTISSDQQCNLLYVQRTPSICEFLSLGATQQNFESNGSTSSSTSSSSTSTTTSTTTQASPAGKPTKAATSTTTTTVGPDPAATPIGPTASVGTILGAILSVTFCVTCLGLLAFSPARRQRIRRLFRRSNSAVRYSRVQSNEEANLLLEPNGEFTESDDDMLL
glycan array binding signal (z-score) [1]: -1.18
glycan array binding signal (z-score) [2]: 0.534
glycan array binding signal (z-score) [3]: -0.168
glycan array binding signal (z-score) [4]: 0.43
glycan array binding signal (z-score) [5]: 1.65
glycan array binding signal (z-score) [6]: -0.704
glycan array binding signal (z-score) [7]: -0.56
glycan array binding signal (z-score) [8]: 2.8
glycan array binding signal (z-score) [9]: -0.583
glycan array binding signal (z-score) [10]: 5.88
glycan array binding signal (z-score) [11]: -0.837
glycan array binding signal (z-score) [12]: -0.389
glycan array binding signal (z-score) [13]: 0.146
glycan array binding signal (z-score) [14]: -0.458
glycan array binding signal (z-score) [15]: -0.01
glycan array binding signal (z-score) [16]: 1.16
glycan array binding signal (z-score) [17]: 0.955
glycan array binding signal (z-score) [18]: -0.435
glycan array binding signal (z-score) [19]: -0.753
glycan array binding signal (z-score) [20]: 3.64
glycan array binding signal (z-score) [21]: 6.93
glycan array binding signal (z-score) [22]: -0.064
glycan array binding signal (z-score) [23]: -0.084
glycan array binding signal (z-score) [24]: 5.38
glycan array binding signal (z-score) [25]: -0.079
glycan array binding signal (z-score) [26]: 2.66
glycan array binding signal (z-score) [27]: -0.653
glycan array binding signal (z-score) [28]: 0.949
glycan array binding signal (z-score) [29]: -0.204
glycan array binding signal (z-score) [30]: 0.38
glycan array binding signal (z-score) [31]: 0.734
glycan array binding signal (z-score) [32]: -1.2
glycan array binding signal (z-score) [33]: 2.71
glycan array binding signal (z-score) [34]: -0.095
